# Results as given in PubChem BioAssay (NCI).
# This is part of a sample that, as a whole, favours compounds with a hit. Of some 83,000 tested, about 20% had one in any assay.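 How to read the values: 0–100, growth inhibition (40 = 60% inhibited); 0, no net growth; -100 to 0, cell death (-40 = 40% of starting cells died; -100 = all dead).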 Active and inactive are the calls of the source. Rule for the calls: active = growth percent below 10; inactive = the rest.
# System: MDA-MB-468 breast
# Test: NCI-60 one-dose screen, 48 h (100 = growth as untreated, 0 = no growth, -100 = all killed)
# Settings: 10 µM unless noted
row,SMILES,growth
1,COc1ccc2c(O)c(/C=C3\N=Nc4ccccc43)oc2c1C[C@H]1CCNC[C@H]1F,75.6% (inactive)
2,COc1ccc(C2=Nc3c(C)nn(-c4ccccc4)c3NC(c3ccc(Oc4ccnc5cc(Cl)ccc45)c(OC)c3)C2)cc1 (stereo not drawn),80.3% (inactive)
3,C=C(C)[C@@H]1CC[C@]2(C(=O)OC)CC[C@]3(C)[C@H](CC[C@@H]4[C@@]5(C)C/C(=C/NC(N)=S)C(=O)C(C)(C)[C@@H]5CC[C@]43C)[C@@H]12,103% (inactive)
